PubChem BioAssay AID1645879 (National Center for Advancing Translational Sciences (NCATS), 2021)
Inconclusive results are not listed. Unmarked numbers belong to inactive results. Calls follow the shape of the dose curve; as a rule, active = well fitted inhibition curve with a large enough effect; inconclusive = small, poorly fitted or top-dose-only effect; inactive = no such curve, though single readings can be large or run the other way.

assay: Counterscreen qHTS assay for inhibitors of N-terminal methyltransferase 1 (NTMT1): SPKRIA Counterscreen Assay; details: biochemical qHTS; series mostly up to 99.2 µM; activity change, negative = inhibition: at the top concentration
Text: Assay Submitter (PI): Rong Huang Ph.D,
Purdue University, West Lafayette, IN 47907
The N-terminal methytransferase 1 is the first methyltransferase that methylates protein alpha-N-amines and plays an important role in regulating cell mitosis, chromatin interactions and DNA repair. It is observed to be over-expressed in various cancer patient tissues like malignant melanoma and colorectal cancer tissues. Knockdown of NTMT1 in cancer cells causes cell mitotic defects and enhances sensitivity to DNA damaging chemotherapeutics. […] These critical cellular processes in which NTMT1 is implicated, coupled with emerging links to cellular dysfunction, strengthen the inference that NTMT1 is a compelling novel anticancer target. Progress have been made in understanding the molecular properties of NTMT1 and the biological consequences of protein alpha-N-terminal methylation, but there are no specific small molecule probes available for NTMT1 to fully characterize its MTase activity. To address this unmet need, a panel of assay is created and established to enable quantitative high-throughput screening (qHTS) for novel, potent, and selective small molecule NTMT1 inhibitors. Two orthogonal qHTS that use different reagents (ThioGlo vs. MTaseGlo) are developed for primary robotic screening against the NCATS chemical library of more than 400,000 small molecules. Identified inhibitors are reacquired, validated, and further characterized.
MTaseGlo Assay is a luminescence screen that measure the activity of methyltransferases based on the reaction product S-adenosyl homocysteine (SAH). The substrate SAM is converted to SAH upon enzyme activation. MTase-Glo reagent and detection solution convert SAH to ATP and measure the light from the luciferase reaction. Nicotinamide N-methyltransferase (NNMT) is a cystolic enzyme that catalyzes the transfer of a methyl group from the co-factor SAM onto the substrate, nicotinamide (NA) to form 1-methyl-nicotinamide (MNA) and SAH. NNMT MTaseGlo assay is used as a counterscreen to evaluate selectivity of identified inhibitors.
SPKRIA and Ac-RCC-10 control is provided by the Huang laboratory.
PROTOCOL TABLE; SEQUENCE No. (e.g., 1, 2, 3, etc.); […] (e.g., Cells, Incubation, Reagent, etc.); VALUE; DESCRIPTION
1; Reagent; 3 uL; dispense assay buffer.
2; Compound; 23 nL; pin compounds and control into the assay plate.
3; Time; 15 min; room temperature incubation.
4; Reagent; 1 uL; dispensed [4x] substrate or buffer.
5; Time; 30 min; incubate at room temperature.
6; Reagent; 1 uL; dispense MTase-Glo Reagent (R).
7; Time; 30 min; incubate at room temperature.
8; Reagent; 5 uL; dispense [1x] MTase-Glo Detection Solution to allow for ADP to be converted to ATP.
9; Centrifugation; 1,000 RPMs; assay plates were centrifuged.
10; Incubation; 30 min; room temperature.
11; Detection; Luminescence; ViewLux plate reader (clear filter, 10 second exposure).
NOTES (numbers refer to Sequence numbers above; values are from representative experiments)
1; Dispense the assay buffer into Greiner 1536-well black / solid bottom assay plate (Greiner Bio One, Monroe, NC).
2; Pin control inhibitor Ac-RCC1-10 at a final concentration range of 234 nM to 143 uM using a Wako Pin Tool (Wako Automation USA) equipped with a 1536-slotted pin array (Wako Automation, Richmond, VA). Pin compound library into the assay plates (columns 5 - 48) at a final concentration range of 97 nM to 250 uM.
3; Incubate the assay plates at room temperature.
4; Dispense 1 uL of substrate SPKRIA solution (final concentration 1 uM) or 1 uL buffer was added to the wells bringing the final assay volume to 4uL. The assay plate was covered with metal lids.
5; Incubate the assay plate at room temperature.
6; Dispense 1 uL of 5x MTase-Glo Reagent in the assay plate.
7; Incubate at room temperature to allow for SAH to be converted to ADP
8; Dispense 5 uL of 5x MTase-Glo Detection Solution in the assay plate to allow for ADP to be converted to ATP.
9; Assay plates were centrifuged for 15 seconds.
[…]

Row | SMILES | activity change, negative = inhibition
1 | C=CC[C@]1(O)CC[C@H]2[C@@H]3CCC4=CC(=O)CCC4=C3C=C[C@@]21C | 4.78%
2 | C[C@]12CC[C@H]3[C@@H](CCC4=CC(=O)CC[C@@H]43)[C@@H]1CC[C@@H]2O | -10.8%
3 | CN(C)CCc1c[nH]c2cccc(O)c12 | -10.5% [at 204 µM]
4 | CC[C@]1(O)CC[C@H]2[C@@H]3CCC4=CCCC[C@@H]4[C@H]3CC[C@@]21C | -1.58%
5 | C[C@H](N)C(=O)c1ccccc1 | -17.5% [at 251 µM]
6 | C[C@@H]1CC2=CC(=O)CC[C@@H]2[C@H]2CC[C@@]3(C)[C@@H](CC[C@]3(C)O)[C@@H]21 | -13.2%
7 | C[C@]12CCC(=O)C=C1CC[C@@H]1[C@@H]2CC[C@@]2(C)[C@H]1CC[C@]2(C)O | -3.68%
8 | CCc1cc(OC)c(C[C@H](C)N)cc1OC | -7.41% [at 204 µM]
